# Reference: PubChem BioAssay
# For part of these data: Results with a measured potency or affinity are listed apart. Calls of active or inactive are those of the source.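 Rule for the calls, unless noted: active = fluorescence ratio normalized to control raised more than 50% in primary screen plus both repeat runs; inactive = the rest.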
# Experiments:
# [1] = system: TRPC4 beta (transient receptor potential cation channel C4), mouse; test: activators of mouse TRPC4 channel, confirmation, cell-based, Fluo4 calcium, HEK293 TRPC4beta/mu-opioid, duplicates, 10 µM (AID 2426); settings: Fluo4 calcium fluorescence, at 10 µM; active compounds read high
# [2] = system: transient receptor potential cation channel C4 beta (TRPC4), mouse; test: activators of mouse TRPC4 channel, confirmation, cell-based, second round, Fluo4, HEK293 TRPC4beta/mu-opioid, 1 µM (AID 2461;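 active = primary screen active and over 50% activation in each of two duplicate runs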); settings: Fluo4 calcium fluorescence, at 1 µM; active compounds read high
# [3] = system: TRPC4 (transient receptor potential cation channel C4 beta), mouse; test: positive allosteric modulators of mouse TRPC4, confirmation, cell-based, second round, Fluo-4, HEK293 TRPC4beta/mu-opioid, 1 µM (AID 2554;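 active = primary screen hit whose fluorescence ratio, in both repeats, exceeds the weak agonist control mean by 3 SD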); settings: DAMGO EC20, Fluo-4 calcium flux, at 1 µM; active compounds read high
# [4] = system: TRPC4 beta (transient receptor potential cation channel C4), mouse; test: positive allosteric modulators of mouse TRPC4, confirmation, cell-based, Fluo-4, HEK293 TRPC4beta/mu-opioid (AID 2555;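 active = primary screen hit whose calcium fluorescence ratio, in both repeats, exceeds the weak agonist control mean by 3 SD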); settings: DAMGO EC20, Fluo-4 calcium flux, at 10 µM; active compounds read high
# [5] = biological target: Short transient receptor potential channel 4 (Mus musculus) (UniProt Q9QUQ5); test: inhibitors of mouse TRPC4 channel, confirmation, cell-based, Fluo4, HEK293 TRPC4beta/mu-opioid (AID 2636;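 active = calcium signal cut by more than 3 SD below the full-agonist control yet still positive, in both repeats and the earlier primary screen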); settings: DAMGO, Fluo4 calcium flux, at 10 µM; active compounds read high
# [6] = biological target: Short transient receptor potential channel 4 (Mus musculus) (UniProt Q9QUQ5); test: inhibitors of mouse TRPC4 channel, confirmation, cell-based, second round, Fluo4, HEK293 TRPC4beta/mu-opioid, 1 µM (AID 2637;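 active = calcium signal ratio cut to more than 3 SD under the fully stimulated control mean yet still positive, in both repeats and the primary screen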;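 for inhibition: percent of integrated ratio relative to wells lacking test compound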); settings: Fluo4 calcium flux, DAMGO, at 1 µM; active compounds read high
# [7] = biological target: Short transient receptor potential channel 4 (Mus musculus) (UniProt Q9QUQ5); test: mouse TRPC4 channel activators, dose response, cell-based, HEK293 TRPC4/mu-opioid, Fluo-4 calcium (AID 434937;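 active = primary screen activator hit with a dose response curve and TRPC4 channel activation at any tested dose; inactive = no activation, no dose response, or not a primary hit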)
# [8] = biological target: Short transient receptor potential channel 4 (Mus musculus) (UniProt Q9QUQ5); test: TRPC4 positive allosteric modulators, dose response, cell-based, HEK293 TRPC4/mu-opioid, Fluo-4 calcium, EC20 DAMGO (AID 434941;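 active = earlier screen potentiator hit that boosts the TRPC4 ion channel at some dose, with a dose response; inactive = no potentiation, no dose response, or not a prior hit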;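 note: calcium entry triggered by an EC20 dose of DAMGO at the co-expressed mu-opioid receptor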)
# [9] = biological target: Short transient receptor potential channel 4 (Mus musculus) (UniProt Q9QUQ5); test: mouse TRPC4 channel inhibitors, dose response, cell-based, HEK293 TRPC4/mu-opioid, Fluo-4 calcium (AID 434942;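 active = primary screen inhibitor hit that blocks the TRPC4 channel at some tested dose, yielding a dose curve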)
# [10] = biological target: Short transient receptor potential channel 6 (Mus musculus) (UniProt Q61143); test: inhibition of mouse TRPC6 channel, confirmation, selectivity assay for TRPC4 inhibitor project, cell-based, HEK293, membrane potential dye, duplicate (AID 434948;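 active = active in primary screen and both duplicates, each dropping signal beyond three positive-control SD with fluorescence still positive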); settings: HEK293 TRPC6, membrane potential dye fluorescence, at 10 µM, stimulated with maximal-effect acetylcholine; active compounds read high
# [11] = biological target: Short transient receptor potential channel 6 (Mus musculus) (UniProt Q61143); test: activation of mouse TRPC6 channel, confirmation, selectivity assay for TRPC4 activator project, cell-based, HEK293, membrane potential dye, duplicate (AID 434950;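 active = membrane potential signal rise above negative control mean plus 3 SD in both duplicates, also active in the earlier TRPC4 screen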); settings: HEK293 TRPC6, membrane potential fluorescence, at 10 µM; active compounds read high
# [12] = biological target: Short transient receptor potential channel 6 (Mus musculus) (UniProt Q61143); test: TRPC6 potentiation by TRPC4 potentiator hits, confirmation, selectivity assay for TRPC4 potentiator project, HEK293 cells, membrane potential dye, duplicate (AID 434952;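 active = compound raising the membrane signal above positive-control mean plus 3 SD in both repeats, and a primary screen hit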); settings: HEK293 TRPC6, membrane potential dye fluorescence, at 10 µM, maximal acetylcholine added after compound; active compounds read high
# [13] = biological target: Short transient receptor potential channel 4 (Mus musculus) (UniProt Q9QUQ5); test: calcium flux activators in TRPC4/5HT1a cells, counter-screen for TRPC4 activator project, cell-based, second counter screen, HEK293 TRPC4/5HT1a, Fluo-4 (AID 434977;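 active = calcium signal rise above buffer-control mean plus 5 SD in both duplicates, and also a hit in the primary screen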); settings: Fluo-4 calcium flux, at 10 µM; active compounds read high
# [14] = calcium flux inhibitors in TRPC4/5HT1a cells, confirmation, counter-screen for TRPC4 inhibitor project, cell-based, second counter screen, HEK293 TRPC4/5HT1a, Fluo-4 (AID 434978;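 active = primary screen active whose calcium signal fell more than 3 SD beyond the full-serotonin control mean in both duplicate plates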;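 for outcome: serotonin given first at submaximal then at maximal dose after compound preincubation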); settings: Fluo-4 calcium flux, at 10 µM, serotonin added to trigger calcium flux; active compounds read high
# [15] = system: TRPC4 (mouse), co-expressed with 5HT1a in HEK293; test: calcium flux potentiators in TRPC4/5HT1a cells, confirmation, counter-screen for TRPC4 potentiator project, cell-based, second counter screen, HEK293 TRPC4/5HT1a, Fluo-4 (AID 434979;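 active = signal rise over 3 SD above mean of control wells given weak agonist, in both repeats and first screen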); settings: Fluo-4 calcium flux, at 10 µM, serotonin added at its EC20 dose; active compounds read high
# [16] = calcium flux activation in mu-opioid HEK293 cells, confirmation, counter-screen for TRPC4 activator project, cell-based, HEK293 mu-opioid receptor line (AID 449723;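 active = hit in primary screen, with calcium signal over 5 SD above buffer well mean in both duplicates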;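 note: counter screen cells carry the mu-opioid receptor alone and lack TRPC4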); settings: Fluo-4 calcium fluorescence, at 10 µM; active compounds read high
# [17] = calcium flux enhancement in mu-opioid HEK293 cells, confirmation, counter-screen for TRPC4 allosteric potentiator project, cell-based, HEK293 mu-opioid receptor line (AID 449724;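 active = calcium signal rise more than 3 SD above the low-dose agonist control mean, in both duplicate plates and the primary screen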); settings: Fluo-4 calcium flux, at 10 µM, compound added before EC20 DAMGO stimulus; active compounds read high
# [18] = thallium flux activation in parental CHO cells, counter-screen for KCNQ1 potentiator project (AID 493006;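 active = duplicate-averaged activation above buffer control mean plus 5 SD of those controls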;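 for activation: fluorescence ratio of max minus min over baseline after K+ and Tl+ depolarization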); settings: parental CHO-K1 cells, FluxOR thallium flux, at 10 µM; active compounds read high
# [19] = biological target: Potassium voltage-gated channel subfamily KQT member 1 (Homo sapiens) (UniProt P51787); test: KCNQ1 potassium channel potentiators, confirmation, FluxOR thallium flux, CHO cells, duplicates (AID 493007;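 active = potentiation averaged over duplicate wells exceeding buffer-only control mean by more than 3 SD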;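 note: 0% = buffer-only wells and 100% = R-L3 activator control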); settings: KCNQ1 cell line, FluxOR thallium flux fluorescence, at 10 µM; active compounds read high, % of reference activator effect, buffer zero
# [20] = biological target: Potassium voltage-gated channel subfamily KQT member 2 (Rattus norvegicus) (UniProt O88943); test: rat KCNQ2 channel potentiation, selectivity assay for KCNQ1 potentiator project, KCNQ2-CHO-K1 cells (AID 493009;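 active = mean duplicate potentiation above the buffer control mean plus 5 SD of buffer wells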;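 note: assay conditions were tuned for KCNQ1 rather than KCNQ2 modulators; signal is max minus min fluorescence divided by baseline after thallium stimulus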); settings: FluxOR thallium flux fluorescence, at 10 µM; active compounds read high, scaled: buffer 0, activator control 100
# Chain of Potassium voltage-gated channel subfamily KQT member 2 (Rattus norvegicus) (O88943 whole entry, looked up): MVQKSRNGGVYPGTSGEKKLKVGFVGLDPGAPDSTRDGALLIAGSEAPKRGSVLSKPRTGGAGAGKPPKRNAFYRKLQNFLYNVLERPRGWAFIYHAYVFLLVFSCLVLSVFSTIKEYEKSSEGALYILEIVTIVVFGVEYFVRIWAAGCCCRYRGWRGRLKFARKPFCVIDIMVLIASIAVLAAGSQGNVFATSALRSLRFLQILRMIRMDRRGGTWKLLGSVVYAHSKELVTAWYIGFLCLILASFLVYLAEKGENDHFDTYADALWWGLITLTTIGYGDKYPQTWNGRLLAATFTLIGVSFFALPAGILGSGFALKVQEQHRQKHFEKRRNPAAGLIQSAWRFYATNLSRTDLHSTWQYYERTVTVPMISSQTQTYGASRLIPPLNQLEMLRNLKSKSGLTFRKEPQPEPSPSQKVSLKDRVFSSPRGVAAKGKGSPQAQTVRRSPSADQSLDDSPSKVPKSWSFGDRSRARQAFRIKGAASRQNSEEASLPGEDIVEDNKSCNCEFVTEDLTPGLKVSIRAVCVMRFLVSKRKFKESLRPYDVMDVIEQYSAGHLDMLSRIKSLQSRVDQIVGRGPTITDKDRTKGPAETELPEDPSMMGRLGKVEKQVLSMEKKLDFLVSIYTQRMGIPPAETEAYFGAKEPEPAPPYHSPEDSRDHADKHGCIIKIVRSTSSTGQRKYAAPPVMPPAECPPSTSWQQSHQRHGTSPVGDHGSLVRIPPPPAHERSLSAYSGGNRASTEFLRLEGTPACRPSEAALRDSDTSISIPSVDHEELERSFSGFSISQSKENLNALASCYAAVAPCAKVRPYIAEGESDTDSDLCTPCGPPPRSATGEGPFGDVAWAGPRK
# Chain of Short transient receptor potential channel 6 (Mus musculus) (Q61143 whole entry, looked up): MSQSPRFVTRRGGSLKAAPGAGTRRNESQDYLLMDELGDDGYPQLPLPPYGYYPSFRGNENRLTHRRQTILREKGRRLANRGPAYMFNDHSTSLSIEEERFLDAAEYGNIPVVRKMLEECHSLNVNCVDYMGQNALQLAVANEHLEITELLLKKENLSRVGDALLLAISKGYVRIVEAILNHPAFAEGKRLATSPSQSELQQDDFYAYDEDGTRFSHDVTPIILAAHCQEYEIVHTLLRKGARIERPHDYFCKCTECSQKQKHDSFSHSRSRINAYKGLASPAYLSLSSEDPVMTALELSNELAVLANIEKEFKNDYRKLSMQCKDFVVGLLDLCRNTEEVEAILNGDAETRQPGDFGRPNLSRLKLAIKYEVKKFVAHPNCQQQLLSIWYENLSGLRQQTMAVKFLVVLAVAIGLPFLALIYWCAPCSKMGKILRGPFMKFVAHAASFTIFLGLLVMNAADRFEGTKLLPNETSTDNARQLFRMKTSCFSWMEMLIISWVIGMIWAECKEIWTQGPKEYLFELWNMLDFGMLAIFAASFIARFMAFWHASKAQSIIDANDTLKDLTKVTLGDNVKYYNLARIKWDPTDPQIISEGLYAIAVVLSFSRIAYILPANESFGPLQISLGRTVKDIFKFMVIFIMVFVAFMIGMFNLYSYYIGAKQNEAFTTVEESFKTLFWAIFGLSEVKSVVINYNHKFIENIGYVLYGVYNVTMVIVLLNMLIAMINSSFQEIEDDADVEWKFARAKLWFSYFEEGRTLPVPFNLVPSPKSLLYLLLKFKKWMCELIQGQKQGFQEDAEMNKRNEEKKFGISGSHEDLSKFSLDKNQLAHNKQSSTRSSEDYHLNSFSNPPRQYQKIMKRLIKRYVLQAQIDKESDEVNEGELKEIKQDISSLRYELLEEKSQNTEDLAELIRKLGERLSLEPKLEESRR
# Chain of Short transient receptor potential channel 4 (Mus musculus) (Q9QUQ5 whole entry, looked up): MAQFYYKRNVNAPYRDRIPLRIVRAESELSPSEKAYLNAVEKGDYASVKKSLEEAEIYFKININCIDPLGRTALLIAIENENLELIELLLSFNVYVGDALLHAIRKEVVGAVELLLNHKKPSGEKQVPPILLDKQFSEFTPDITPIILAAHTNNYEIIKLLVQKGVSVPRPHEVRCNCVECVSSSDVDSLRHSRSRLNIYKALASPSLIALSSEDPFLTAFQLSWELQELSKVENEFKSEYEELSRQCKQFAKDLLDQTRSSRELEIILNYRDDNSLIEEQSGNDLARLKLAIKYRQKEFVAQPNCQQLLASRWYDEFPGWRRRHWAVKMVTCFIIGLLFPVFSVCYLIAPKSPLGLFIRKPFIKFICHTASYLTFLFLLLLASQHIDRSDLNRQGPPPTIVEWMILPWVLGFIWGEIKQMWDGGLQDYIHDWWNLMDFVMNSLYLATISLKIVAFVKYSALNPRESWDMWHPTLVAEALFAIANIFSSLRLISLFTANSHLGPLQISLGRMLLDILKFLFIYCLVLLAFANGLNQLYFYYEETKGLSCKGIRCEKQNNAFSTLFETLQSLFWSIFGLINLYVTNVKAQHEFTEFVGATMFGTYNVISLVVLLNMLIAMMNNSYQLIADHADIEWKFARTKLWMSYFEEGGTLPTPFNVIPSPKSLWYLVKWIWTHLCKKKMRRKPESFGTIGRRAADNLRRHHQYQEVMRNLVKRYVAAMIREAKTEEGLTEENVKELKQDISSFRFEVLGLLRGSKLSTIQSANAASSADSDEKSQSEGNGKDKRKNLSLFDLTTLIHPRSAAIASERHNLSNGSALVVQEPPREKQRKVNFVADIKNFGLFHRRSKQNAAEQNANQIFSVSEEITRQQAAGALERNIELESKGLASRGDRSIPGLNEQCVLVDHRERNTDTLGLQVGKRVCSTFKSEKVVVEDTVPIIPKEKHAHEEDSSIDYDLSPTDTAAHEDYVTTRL
# Chain of Potassium voltage-gated channel subfamily KQT member 1 (Homo sapiens) (P51787 whole entry, looked up): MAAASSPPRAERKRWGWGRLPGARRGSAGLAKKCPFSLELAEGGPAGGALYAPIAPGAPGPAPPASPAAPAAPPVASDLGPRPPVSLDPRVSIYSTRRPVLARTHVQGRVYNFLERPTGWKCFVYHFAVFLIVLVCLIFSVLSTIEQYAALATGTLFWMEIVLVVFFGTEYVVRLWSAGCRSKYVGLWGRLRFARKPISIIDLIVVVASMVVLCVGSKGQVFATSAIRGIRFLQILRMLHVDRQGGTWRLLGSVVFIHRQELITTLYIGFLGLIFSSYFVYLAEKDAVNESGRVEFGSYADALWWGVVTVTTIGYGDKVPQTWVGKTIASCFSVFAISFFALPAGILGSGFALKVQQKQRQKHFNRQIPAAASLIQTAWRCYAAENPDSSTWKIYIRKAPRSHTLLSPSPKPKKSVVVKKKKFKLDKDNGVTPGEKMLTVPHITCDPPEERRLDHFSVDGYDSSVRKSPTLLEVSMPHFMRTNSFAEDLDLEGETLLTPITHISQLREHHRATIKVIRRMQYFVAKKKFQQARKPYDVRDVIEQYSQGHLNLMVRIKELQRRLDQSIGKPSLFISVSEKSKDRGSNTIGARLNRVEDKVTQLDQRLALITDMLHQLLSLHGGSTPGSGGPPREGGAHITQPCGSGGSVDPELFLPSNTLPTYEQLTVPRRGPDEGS
smiles,measurement,setting,value
Cc1cc(C)nc(Nc2nc(=O)c3ccccc3s2)n1,outcome,[1],inactive
same,outcome,[2],inactive
same,potentiation,[3],10% (active)
same,potentiation,[4],82% (active)
same,outcome,[5],inactive
same,outcome,[6],inactive
same,outcome,[7],inactive
same,outcome,[8],inactive
same,outcome,[9],inactive
same,outcome,[10],inactive
same,outcome,[11],inactive
same,outcome,[12],inactive
same,outcome,[13],inactive
same,outcome,[14],inactive
same,potentiation,[15],81.3% (active)
same,outcome,[16],inactive
same,outcome,[17],inactive
CC(=O)c1ccc(N2CCN(c3ccc(S(=O)(=O)NCCCN(C)C)cc3[N+](=O)[O-])CC2)cc1,outcome,[1],inactive
same,outcome,[2],inactive
same,potentiation,[3],12% (active)
same,potentiation,[4],19% (active)
same,outcome,[5],inactive
same,outcome,[6],inactive
same,outcome,[7],inactive
same,outcome,[8],inactive
same,outcome,[9],inactive
same,outcome,[10],inactive
same,outcome,[11],inactive
same,outcome,[12],inactive
same,outcome,[13],inactive
same,outcome,[14],inactive
same,potentiation,[15],14.6% (active)
same,outcome,[16],inactive
same,outcome,[17],inactive
CCOC(=O)c1c(NC(=O)C2CCCO2)sc2c1CCC2 (stereo unspecified),outcome,[1],inactive
same,outcome,[2],inactive
same,outcome,[3],inactive
same,potentiation,[4],40% (active)
same,outcome,[5],inactive
same,outcome,[6],inactive
same,outcome,[7],inactive
same,outcome,[8],inactive
same,outcome,[9],inactive
same,outcome,[10],inactive
same,outcome,[11],inactive
same,outcome,[12],inactive
same,outcome,[13],inactive
same,outcome,[14],inactive
same,potentiation,[15],47.8% (active)
same,outcome,[16],inactive
same,outcome,[17],inactive
c1coc(CN=C2NC(=NCc3ccco3)c3ccccc32)c1,outcome,[1],inactive
same,outcome,[2],inactive
same,outcome,[3],inactive
same,outcome,[4],inactive
same,inhibition,[5],98% (active)
same,inhibition,[6],49% (active)
same,outcome,[7],inactive
same,outcome,[8],inactive
same,outcome,[9],inactive
same,inhibition,[10],47.5% (active)
same,outcome,[11],inactive
same,outcome,[12],inactive
same,outcome,[13],inactive
same,inhibition,[14],35.3% (active)
same,outcome,[15],inactive
same,outcome,[16],inactive
same,outcome,[17],inactive
Cc1cc(Br)ccc1OCCN1CCCC1,outcome,[1],inactive
same,outcome,[2],inactive
same,potentiation,[3],12% (active)
same,outcome,[4],inactive
same,outcome,[5],inactive
same,outcome,[6],inactive
same,outcome,[7],inactive
same,outcome,[8],inactive
same,outcome,[9],inactive
same,outcome,[10],inactive
same,outcome,[11],inactive
same,outcome,[12],inactive
same,outcome,[13],inactive
same,outcome,[14],inactive
same,potentiation,[15],7.25% (active)
same,outcome,[16],inactive
same,outcome,[17],inactive
COc1cc2c(C(=O)N3CCN(C)CC3)c(CSc3ccccc3)n(C)c2cc1Br,outcome,[1],inactive
same,outcome,[2],inactive
same,outcome,[3],inactive
same,potentiation,[4],25% (active)
same,outcome,[5],inactive
same,outcome,[6],inactive
same,outcome,[7],inactive
same,outcome,[8],inactive
same,outcome,[9],inactive
same,outcome,[10],inactive
same,outcome,[11],inactive
same,outcome,[12],inactive
same,outcome,[13],inactive
same,outcome,[14],inactive
same,potentiation,[15],10.5% (active)
same,outcome,[16],inactive
same,outcome,[17],inactive
Cc1ccc(CSc2nnc(-c3cccc(S(=O)(=O)N4CCOCC4)c3)n2C2CCCC2)cc1,outcome,[1],inactive
same,outcome,[2],inactive
same,outcome,[3],inactive
same,outcome,[4],inactive
same,outcome,[5],inactive
same,outcome,[6],inactive
same,outcome,[7],inactive
same,outcome,[8],inactive
same,outcome,[9],inactive
same,outcome,[10],inactive
same,outcome,[11],inactive
same,outcome,[12],inactive
same,outcome,[13],inactive
same,outcome,[14],inactive
same,outcome,[15],inactive
same,outcome,[16],inactive
same,outcome,[17],inactive
O=C(NC1CCCC1)c1cc2ccccc2o1,outcome,[1],inactive
same,outcome,[2],inactive
same,outcome,[3],inactive
same,potentiation,[4],14% (active)
same,outcome,[5],inactive
same,outcome,[6],inactive
same,outcome,[7],inactive
same,outcome,[8],inactive
same,outcome,[9],inactive
same,outcome,[10],inactive
same,outcome,[11],inactive
same,outcome,[12],inactive
same,outcome,[13],inactive
same,outcome,[14],inactive
same,potentiation,[15],19.7% (active)
same,outcome,[16],inactive
same,outcome,[17],inactive
Cc1ccc(-c2csc3ncnc(NCCN4CCOCC4)c23)cc1,outcome,[1],inactive
same,outcome,[2],inactive
same,outcome,[3],inactive
same,outcome,[4],inactive
same,inhibition,[5],76% (active)
same,outcome,[6],inactive
same,outcome,[7],inactive
same,outcome,[8],inactive
same,outcome,[9],inactive
same,outcome,[10],inactive
same,outcome,[11],inactive
same,outcome,[12],inactive
same,outcome,[13],inactive
same,inhibition,[14],32.6% (active)
same,outcome,[15],inactive
same,outcome,[16],inactive
same,outcome,[17],inactive
COc1cccc(N(C(=O)c2snc(C(N)=O)c2N)C(C(=O)NCC2CCCO2)c2ccc3ncccc3c2)c1 (stereo unspecified),outcome,[1],inactive
same,outcome,[2],inactive
same,outcome,[3],inactive
same,outcome,[4],inactive
same,inhibition,[5],76% (active)
same,outcome,[6],inactive
same,outcome,[7],inactive
same,outcome,[8],inactive
same,outcome,[9],inactive
same,outcome,[10],inactive
same,outcome,[11],inactive
same,outcome,[12],inactive
same,outcome,[13],inactive
same,outcome,[14],inactive
same,outcome,[15],inactive
same,outcome,[16],inactive
same,outcome,[17],inactive
CCC(C(=O)Nc1ccccc1OC)n1c(C(=O)OC)cc2ccsc21 (stereo unspecified),outcome,[1],inactive
same,outcome,[2],inactive
same,outcome,[3],inactive
same,potentiation,[4],17% (active)
same,outcome,[5],inactive
same,outcome,[6],inactive
same,outcome,[7],inactive
same,outcome,[8],inactive
same,outcome,[9],inactive
same,outcome,[10],inactive
same,outcome,[11],inactive
same,outcome,[12],inactive
same,outcome,[13],inactive
same,outcome,[14],inactive
same,potentiation,[15],75.5% (active)
same,outcome,[16],inactive
same,outcome,[17],inactive
NC(=O)c1nsc(C(=O)N(Cc2ccco2)C(C(=O)NCc2ccccc2)c2ccc(O)cc2)c1N (stereo unspecified),outcome,[1],inactive
same,outcome,[2],inactive
same,outcome,[3],inactive
same,outcome,[4],inactive
same,inhibition,[5],72% (active)
same,outcome,[6],inactive
same,outcome,[7],inactive
same,outcome,[8],inactive
same,outcome,[9],inactive
same,outcome,[10],inactive
same,outcome,[11],inactive
same,outcome,[12],inactive
same,outcome,[13],inactive
same,inhibition,[14],40% (active)
same,outcome,[15],inactive
same,outcome,[16],inactive
same,outcome,[17],inactive
CCCCCCCCCC[n+]1cccc2c3ccccc3ccc21,outcome,[1],inactive
same,outcome,[2],inactive
same,outcome,[3],inactive
same,outcome,[4],inactive
same,outcome,[5],inactive
same,outcome,[6],inactive
same,outcome,[7],inactive
same,outcome,[8],inactive
same,outcome,[9],inactive
same,outcome,[10],inactive
same,outcome,[11],inactive
same,outcome,[12],inactive
same,outcome,[13],inactive
same,outcome,[14],inactive
same,outcome,[15],inactive
same,outcome,[16],inactive
same,outcome,[17],inactive
same,activation,[18],245% (active)
same,potentiation,[19],64% (active)
same,potentiation,[20],194% (active)
COc1ccc(NS(=O)(=O)c2ccc3ccccc3c2)c2ncccc12,outcome,[1],inactive
same,outcome,[2],inactive
same,outcome,[3],inactive
same,outcome,[4],inactive
same,outcome,[5],inactive
same,outcome,[6],inactive
same,outcome,[7],inactive
same,outcome,[8],inactive
same,outcome,[9],inactive
same,outcome,[10],inactive
same,outcome,[11],inactive
same,outcome,[12],inactive
same,outcome,[13],inactive
same,outcome,[14],inactive
same,outcome,[15],inactive
same,outcome,[16],inactive
same,outcome,[17],inactive
same,outcome,[18],inactive
same,potentiation,[19],49% (active)
same,potentiation,[20],172% (active)
Cc1c(N2C(=O)/C(=C\C3CC=CCC3)SC2=S)c(=O)n(-c2ccccc2)n1C (stereo unspecified),outcome,[1],inactive
same,outcome,[2],inactive
same,outcome,[3],inactive
same,outcome,[4],inactive
same,outcome,[5],inactive
same,outcome,[6],inactive
same,outcome,[7],inactive
same,outcome,[8],inactive
same,outcome,[9],inactive
same,outcome,[10],inactive
same,outcome,[11],inactive
same,outcome,[12],inactive
same,outcome,[13],inactive
same,outcome,[14],inactive
same,outcome,[15],inactive
same,outcome,[16],inactive
same,outcome,[17],inactive
